Here are results for 8 compounds from PubChem BioAssay (EPA / NIEHS).

Records with an inconclusive call do not appear. The source made the active and inactive calls. The calls were made as follows, unless noted: active = hit-call score of the fitted dose curve at least 0.9, where 1 is the maximum; inactive = score below 0.9.

Experiment [1] has as its target Paired box protein Pax-6 (Homo sapiens) (UniProt P26367). As to the kind of experiment: ATG_Pax6_CIS: Attagene CIS-FACTORIAL HepG2 Assay for human Paired Box 6 (PAX6) (AID 2282956). The note with it: HepG2 CIS-FACTORIAL PAX6 reporter transcription, RNA readout; actives raise or lower the signal. In short, it runs like this: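 Fluorescent RT-PCR products separated by capillary electrophoresis report PAX6-linked promoter mRNA in HepG2 cells 24 h post-dose. Curves fitted bidirectionally, DMSO as negative control.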

A short description of experiment [2]: ATG_PPRE_CIS: Attagene CIS-FACTORIAL HepG2 Assay for human Peroxisome Proliferator-activated Response Element (PPRE) (AID 2282958). Conditions: HepG2 PPRE cis-element reporter, Attagene transcription factor profiling; actives raise or lower the signal. In short, it runs like this:
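HepG2 cells transiently transfected with multiplexed cis-element reporter units measure endogenous transcription factor activity. After 24 h compound exposure, reporter mRNA is quantified by RT-PCR, 6-FAM labeling, HpaI digestion and capillary electrophoresis; bidirectional fits are made against DMSO baseline.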

Experiment [3] can be described thus: ATG_RORE_CIS: Attagene CIS-FACTORIAL HepG2 Assay for human RAR-related Orphan Receptor Element (RORE) (AID 2282959). Conditions: HepG2 Attagene cis-factorial RORE reporter, mRNA; actives raise or lower the signal. In short, it runs like this:
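HepG2 cells transiently transfected with multiple cis-element reporter transcription units, exposed to chemical for 24 h. Reporter mRNA quantified by RT-PCR, 6-FAM primer-extension labeling, HpaI digestion and capillary electrophoresis; bidirectional fit versus DMSO baseline.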

Experiment [4] in a line: ATG_Sox_CIS: Attagene CIS-FACTORIAL HepG2 Assay for human SRY-box transcription factor (SOX) (AID 2282960). The note with it: HepG2 Attagene cis-factorial SOX reporter, mRNA; actives raise or lower the signal. An outline of the steps: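 HepG2 cells transiently transfected with cis-element-driven multiple reporter transcription units, dosed 24 h; reporter mRNA measured by RT-PCR, FAM labelling, HpaI digestion and capillary electrophoresis. Bidirectional fit versus DMSO baseline.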

For experiment [5], the target named is Transcription factor Sp1 (Homo sapiens) (UniProt P08047). As to the kind of experiment: ATG_Sp1_CIS: Attagene CIS-FACTORIAL HepG2 Assay for human Specificity Protein 1 (Sp1) (AID 2282961). Conditions: HepG2 Sp1 cis-reporter transcription, actives raise or lower the signal. In short, it runs like this:
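HepG2 cells transiently transfected with multiple reporter transcription units driven by cis-regulatory elements; Sp1-responsive reporter mRNA measured 24 h after dosing by RT-PCR and capillary electrophoresis fluorescence, fitted bidirectionally against DMSO baseline.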

Experiment [6] is described as follows: ATG_SREBP_CIS: Attagene CIS-FACTORIAL HepG2 Assay for human Sterol Regulatory Element Binding (SREBP) (AID 2282962). The note with it: HepG2 Attagene cis-factorial SREBP reporter, mRNA; actives raise or lower the signal. An outline of the steps:
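Endogenous factor activity is measured in HepG2 through multiplexed reporter units under cis-element control. Following a 24 h incubation, reporter transcripts are reverse-transcribed, PCR-amplified and sized by capillary electrophoresis; activity is fitted in both directions relative to DMSO.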

For experiment [7], the target named is Signal transducer and activator of transcription 3 (Homo sapiens) (UniProt P40763). In words: ATG_STAT3_CIS: Attagene CIS-FACTORIAL HepG2 Assay for human Signal Transducer and Activator of Transcription 3 (STAT3) (AID 2282963). The note with it: HepG2, Attagene cis-factorial STAT3 reporter transcription; actives raise or lower the signal. In short, it runs like this: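 Uses human liver HepG2 transiently carrying cis-regulated reporter transcription units. Following 24 h dosing, reporter mRNA induction was detected by RT-PCR and capillary electrophoresis, analysed bidirectionally versus DMSO.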

A short description of experiment [8]: ATG_TA_CIS: Attagene CIS-FACTORIAL HepG2 Assay for human TA Basal Promoter (AID 2282964). Conditions: HepG2 Attagene CIS-factorial TA basal promoter reporter; actives raise or lower the signal. An outline of the steps: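 Cis-factorial format in HepG2: reporters report endogenous factors, not chimeric Gal4 fusions. After 24 h treatment, reporter transcripts were measured by RT-PCR-capillary electrophoresis fluorescence, analysed bidirectionally versus DMSO.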

Experiment [9] is described as follows: ATG_TCF_b_cat_CIS: Attagene CIS-FACTORIAL HepG2 Assay for human T-Cell-Factor with beta-catenin (TCF/b-cat) (AID 2282965). The note with it: HepG2 TCF/beta-catenin cis-reporter transcription, actives raise or lower the signal. In short, it runs like this:
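Using capillary electrophoresis as the read-out, labelled reporter cDNA fragments from transiently transfected HepG2 were sized and quantified. Exposure lasted 24 hours; activity in either direction was referenced to DMSO.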

Experiment [10] in a line: ATG_TAL_CIS: Attagene CIS-FACTORIAL HepG2 Assay for human TAL Basal Promoter (AID 2282966).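 Also: background control endpoint measuring basal TAL promoter reporter mRNA not a specific factor.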 Conditions: HepG2 Attagene cis-factorial TAL promoter reporter; actives raise or lower the signal. An outline of the steps: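 Background-control endpoint: basal TAL promoter reporter transcripts in transiently transfected HepG2, measured 24 h after dosing. Read-out by RT-PCR with fluorescent primer extension and capillary electrophoresis; gain or loss of signal fitted relative to DMSO.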

Experiment [11] can be described thus: ATG_TGFb_CIS: Attagene CIS-FACTORIAL HepG2 Assay for human Transforming Growth Factor (TGF) (AID 2282967). Conditions: HepG2 Attagene CIS TGFb reporter, mRNA transcription; actives raise or lower the signal. In short, it runs like this: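 Multiplexed cis-reporter HepG2 system, 24 h treatment; mRNA induction read by fluorescence after RT-PCR and CE; DMSO negative control, bidirectional curve fitting.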

Experiment [12] can be described thus: ATG_VDRE_CIS: Attagene CIS-FACTORIAL HepG2 Assay for human Vitamin D Receptor Element (VDRE) (AID 2282968). The note with it: HepG2 VDRE cis-reporter transcription, actives raise or lower the signal. An outline of the steps:
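Transfected HepG2 reporter cells, chemical treatment 24 h. RNA isolated, cDNA amplified with reporter-specific primers, products analysed by capillary electrophoresis. Endpoint fitted in both directions versus DMSO.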

Experiment [13] addresses X-box-binding protein 1 (Homo sapiens) (UniProt P17861). As to the kind of experiment: ATG_Xbp1_CIS: Attagene CIS-FACTORIAL HepG2 Assay for human X-box Binding Protein 1 (XBP1) (AID 2282972). The note with it: HepG2 XBP1 cis-element reporter, Attagene multiplex; actives raise or lower the signal. In short, it runs like this:
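Multiplexed cis-reporter readout in transfected HepG2 liver cells. Exposure lasted 24 hours. Activity in either direction was fitted against DMSO as negative control and baseline.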

Experiment [14] has as its target Estrogen-related receptor gamma (Homo sapiens) (UniProt P62508). In words: ATG_ERRg_TRANS: Attagene TRANS-FACTORIAL HepG2 Assay for human Estrogen-Related Receptor gamma (ERRg) (AID 2282977; active = hit-call score of the fitted dose curve at least 0.9, where 1 is the maximum;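 also: hits increase reporter signal over DMSO so potencies reflect activators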). Conditions: HepG2 Attagene TRANS reporter, ERRg transactivation. In short, it runs like this:
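Exogenous NR-Gal4 chimera activity was assessed in HepG2 cells bearing transfected GAL4-UAS reporters. After 24 h dosing, total RNA underwent RT-PCR, fluorescent primer extension and HpaI digestion before capillary electrophoresis, with gain of signal scored against DMSO.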

Experiment [15] can be described thus: ATG_PXRE_CIS: Attagene CIS-FACTORIAL HepG2 Assay for human Pregnane X Receptor Element (PXRE) (AID 2282957). Conditions: HepG2 Attagene CIS-FACTORIAL PXRE reporter, mRNA; actives raise or lower the signal. In short, it runs like this:
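Reporter transcripts under endogenous PXR-responsive cis-regulation quantified from total RNA of transfected HepG2 cells 24 h post-dosing, via RT-PCR with fluorescent primer extension and capillary electrophoresis. Gain or loss of signal fitted against DMSO baseline.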

Experiment [16] is described as follows: ATG_M_19_TRANS: Attagene TRANS-FACTORIAL HepG2 Assay for M19 Transcription Factor (Internal Marker) (AID 2282974; active = hit-call score of the fitted dose curve at least 0.9, where 1 is the maximum). Conditions: HepG2 Attagene TRANS-FACTORIAL M19 internal marker reporter. An outline of the steps:
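HepG2 cells transiently transfected with multiple GAL4-UAS reporter transcription units were exposed to chemicals for 24 h. Reporter mRNA was read by RT-PCR, 6-FAM primer extension, HpaI digestion and capillary electrophoresis; gain of signal fitted relative to DMSO.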

Experiment [17] is described as follows: ATG_GAL4_TRANS: Attagene TRANS-FACTORIAL HepG2 Assay for GAL4 (Internal Marker) (AID 2282976; active = hit-call score of the fitted dose curve at least 0.9, where 1 is the maximum). Conditions: HepG2 Attagene TRANS GAL4 internal marker reporter. In short, it runs like this: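 In transfected human HepG2 liver cells dosed 24 h, GAL4 reporter mRNA serves as a baseline marker. Detection by RT-PCR with fluorescent capillary electrophoresis, activity fitted upward relative to DMSO.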

Experiment [18] concerns the target Estrogen receptor (Homo sapiens) (UniProt P03372). In words: ATG_ERa_TRANS: Attagene TRANS-FACTORIAL HepG2 Assay for human Estrogen Receptor alpha (ERa) (AID 2282970; active = hit-call score of the fitted dose curve at least 0.9, where 1 is the maximum). Conditions: HepG2 Attagene TRANS ERa GAL4 reporter, mRNA. In short, it runs like this:
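Reporter transcripts were measured 24 h after dosing by RT-PCR with fluorescent primer extension and capillary electrophoresis. The system is transiently transfected HepG2 expressing exogenous NR-Gal4 chimeras driving GAL4-UAS reporters; DMSO is the baseline.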

For experiment [19], the target named is Nuclear receptor subfamily 1 group I member 3 (Homo sapiens) (UniProt Q14994). As to the kind of experiment: ATG_CAR_TRANS: Attagene TRANS-FACTORIAL HepG2 Assay for human Constitutive Androstane Receptor (CAR) (AID 2282969; active = hit-call score of the fitted dose curve at least 0.9, where 1 is the maximum;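 also: activators raise reporter mRNA above DMSO so AC50 marks induction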). Conditions: HepG2 Attagene TRANS-FACTORIAL CAR reporter. In short, it runs like this:
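Steps: transient transfection of HepG2 with multiple GAL4-UAS reporter units; 24 h compound incubation; RNA isolation, RT-PCR, 6-FAM primer extension, HpaI digest; capillary electrophoresis. Gain-of-signal relative to DMSO negative control.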

Chain of Transcription factor Sp1 (Homo sapiens) (P08047 whole entry, looked up): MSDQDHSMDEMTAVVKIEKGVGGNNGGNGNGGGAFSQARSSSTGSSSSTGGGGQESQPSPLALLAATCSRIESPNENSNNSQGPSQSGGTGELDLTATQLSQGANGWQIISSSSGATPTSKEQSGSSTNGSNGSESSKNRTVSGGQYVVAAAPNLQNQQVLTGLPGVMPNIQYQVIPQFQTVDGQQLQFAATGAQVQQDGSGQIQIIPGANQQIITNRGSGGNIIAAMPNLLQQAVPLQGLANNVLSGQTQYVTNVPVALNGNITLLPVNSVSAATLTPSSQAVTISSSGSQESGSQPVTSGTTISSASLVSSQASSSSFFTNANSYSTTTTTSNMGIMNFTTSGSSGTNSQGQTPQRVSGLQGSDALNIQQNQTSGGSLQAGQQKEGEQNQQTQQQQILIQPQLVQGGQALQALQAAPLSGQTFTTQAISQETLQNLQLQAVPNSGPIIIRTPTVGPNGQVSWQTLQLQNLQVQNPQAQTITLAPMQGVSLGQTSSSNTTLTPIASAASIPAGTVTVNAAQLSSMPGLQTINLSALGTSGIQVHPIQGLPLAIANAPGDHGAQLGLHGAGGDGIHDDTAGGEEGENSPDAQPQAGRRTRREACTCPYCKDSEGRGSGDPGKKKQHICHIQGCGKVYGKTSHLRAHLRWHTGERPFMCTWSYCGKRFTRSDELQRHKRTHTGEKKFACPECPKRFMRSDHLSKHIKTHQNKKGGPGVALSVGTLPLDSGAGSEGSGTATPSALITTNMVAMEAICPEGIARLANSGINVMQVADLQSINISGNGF
Chain of Signal transducer and activator of transcription 3 (Homo sapiens) (P40763 whole entry, looked up): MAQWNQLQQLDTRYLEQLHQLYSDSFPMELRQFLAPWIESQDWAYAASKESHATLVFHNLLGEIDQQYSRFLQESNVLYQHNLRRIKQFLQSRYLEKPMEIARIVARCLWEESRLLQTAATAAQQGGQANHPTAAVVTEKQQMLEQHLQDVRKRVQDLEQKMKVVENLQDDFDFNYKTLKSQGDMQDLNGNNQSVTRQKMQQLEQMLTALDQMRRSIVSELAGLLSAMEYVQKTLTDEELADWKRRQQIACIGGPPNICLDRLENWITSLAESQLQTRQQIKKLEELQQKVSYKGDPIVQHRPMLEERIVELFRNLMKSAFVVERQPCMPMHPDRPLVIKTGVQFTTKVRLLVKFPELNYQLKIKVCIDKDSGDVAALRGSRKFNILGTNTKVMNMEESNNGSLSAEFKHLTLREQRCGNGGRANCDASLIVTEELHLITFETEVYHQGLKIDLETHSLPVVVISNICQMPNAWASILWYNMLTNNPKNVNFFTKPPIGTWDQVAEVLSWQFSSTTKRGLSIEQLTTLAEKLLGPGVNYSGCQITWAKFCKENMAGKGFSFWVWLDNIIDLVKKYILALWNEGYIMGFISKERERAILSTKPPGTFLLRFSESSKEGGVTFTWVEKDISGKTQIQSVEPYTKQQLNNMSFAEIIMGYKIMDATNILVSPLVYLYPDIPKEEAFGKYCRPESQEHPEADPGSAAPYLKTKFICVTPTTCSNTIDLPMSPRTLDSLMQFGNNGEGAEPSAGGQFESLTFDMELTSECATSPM
Chain of Paired box protein Pax-6 (Homo sapiens) (P26367 whole entry, looked up): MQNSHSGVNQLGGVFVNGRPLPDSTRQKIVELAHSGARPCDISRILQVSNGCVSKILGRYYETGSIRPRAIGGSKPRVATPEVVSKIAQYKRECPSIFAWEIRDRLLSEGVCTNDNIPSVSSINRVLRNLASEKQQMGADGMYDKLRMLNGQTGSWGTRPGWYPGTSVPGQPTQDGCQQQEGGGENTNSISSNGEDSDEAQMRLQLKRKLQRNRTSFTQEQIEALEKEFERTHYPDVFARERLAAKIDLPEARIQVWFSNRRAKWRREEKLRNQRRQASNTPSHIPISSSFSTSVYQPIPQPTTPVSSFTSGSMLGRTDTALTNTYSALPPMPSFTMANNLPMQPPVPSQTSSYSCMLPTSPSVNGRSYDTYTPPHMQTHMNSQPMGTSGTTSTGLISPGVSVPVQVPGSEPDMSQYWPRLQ
Chain of X-box-binding protein 1 (Homo sapiens) (P17861 whole entry, looked up): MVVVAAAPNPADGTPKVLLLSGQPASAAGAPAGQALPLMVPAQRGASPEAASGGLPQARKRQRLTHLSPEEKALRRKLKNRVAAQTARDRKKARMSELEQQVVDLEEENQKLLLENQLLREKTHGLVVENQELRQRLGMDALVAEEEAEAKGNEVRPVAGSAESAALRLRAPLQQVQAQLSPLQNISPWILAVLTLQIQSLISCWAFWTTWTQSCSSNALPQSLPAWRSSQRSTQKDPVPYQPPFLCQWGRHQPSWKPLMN
Chain of Estrogen-related receptor gamma (Homo sapiens) (P62508 whole entry, looked up, the tested form may be a part): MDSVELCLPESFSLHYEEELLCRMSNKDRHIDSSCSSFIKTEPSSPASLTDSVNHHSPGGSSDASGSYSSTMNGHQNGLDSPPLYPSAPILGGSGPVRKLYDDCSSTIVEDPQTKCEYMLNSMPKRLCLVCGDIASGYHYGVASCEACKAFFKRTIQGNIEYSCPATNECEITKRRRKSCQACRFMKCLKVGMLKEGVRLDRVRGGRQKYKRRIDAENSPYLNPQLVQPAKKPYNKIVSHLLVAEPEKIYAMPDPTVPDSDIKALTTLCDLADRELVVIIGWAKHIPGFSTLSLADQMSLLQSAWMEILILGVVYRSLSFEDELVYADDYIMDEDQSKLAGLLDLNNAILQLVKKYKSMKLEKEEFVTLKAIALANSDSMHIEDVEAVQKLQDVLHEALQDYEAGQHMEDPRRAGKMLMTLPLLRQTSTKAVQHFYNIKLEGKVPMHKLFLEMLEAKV
Chain of Nuclear receptor subfamily 1 group I member 3 (Homo sapiens) (Q14994 whole entry, looked up, the tested form may be a part): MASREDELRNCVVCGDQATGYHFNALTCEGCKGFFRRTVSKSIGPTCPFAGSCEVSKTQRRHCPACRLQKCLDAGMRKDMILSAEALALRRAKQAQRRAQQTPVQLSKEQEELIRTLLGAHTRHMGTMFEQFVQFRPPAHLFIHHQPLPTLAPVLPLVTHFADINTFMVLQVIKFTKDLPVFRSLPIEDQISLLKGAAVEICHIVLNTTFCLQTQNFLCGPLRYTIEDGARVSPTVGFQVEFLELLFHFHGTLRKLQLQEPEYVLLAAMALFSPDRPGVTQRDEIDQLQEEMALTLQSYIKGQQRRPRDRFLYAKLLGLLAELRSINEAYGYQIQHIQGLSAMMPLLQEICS
Chain of Estrogen receptor (Homo sapiens) (P03372 whole entry, looked up, the tested form may be a part): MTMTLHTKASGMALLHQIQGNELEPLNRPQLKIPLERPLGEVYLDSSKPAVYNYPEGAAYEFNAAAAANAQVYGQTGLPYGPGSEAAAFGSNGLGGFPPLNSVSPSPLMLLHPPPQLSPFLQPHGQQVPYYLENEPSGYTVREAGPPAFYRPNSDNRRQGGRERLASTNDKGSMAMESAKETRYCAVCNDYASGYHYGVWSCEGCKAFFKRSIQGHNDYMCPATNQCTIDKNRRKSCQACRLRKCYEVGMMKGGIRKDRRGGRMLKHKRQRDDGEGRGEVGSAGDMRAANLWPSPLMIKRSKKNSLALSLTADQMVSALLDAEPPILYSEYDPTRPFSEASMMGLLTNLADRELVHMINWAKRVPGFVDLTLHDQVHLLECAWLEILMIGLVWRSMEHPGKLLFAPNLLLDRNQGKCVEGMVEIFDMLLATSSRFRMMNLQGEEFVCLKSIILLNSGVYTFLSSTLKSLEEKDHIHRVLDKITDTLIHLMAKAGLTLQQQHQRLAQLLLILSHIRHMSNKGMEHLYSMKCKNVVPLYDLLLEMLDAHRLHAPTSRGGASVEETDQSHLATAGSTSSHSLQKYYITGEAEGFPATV

With `O=C1CCCCCN1`, the compound was classed as inactive in [1], in [2], in experiment [3], in experiment [4], in experiment [5] and in [6]. The call in experiment [7], in experiment [8], in experiment [9], in experiment [10], in [11] and in experiment [12] was inactive. The result in experiment [13] and in experiment [14] was inactive.

As for `CCOCCOCCOCCO`, the outcome in experiment [1], in [15], in [3], in [4], in experiment [5] and in experiment [6] was inactive. Moreover, the result in experiment [7], in [8], in [9], in [10], in experiment [11] and in experiment [12] was inactive. In addition, the compound was classed as inactive in experiment [13], in experiment [16] and in experiment [17].

For `CCC(C)(C)C(=O)O[C@H]1C[C@@H](C)C=C2C=C[C@H](C)[C@H](CC[C@@H]3C[C@@H](O)CC(=O)O3)[C@H]21`, the compound was classed as inactive in [1], in experiment [2], in experiment [3], in experiment [4], in [5] and in [7]. The compound was classed as inactive in experiment [8], in experiment [9], in experiment [10], in experiment [11], in experiment [12] and in [18]. In addition, the compound was called inactive in experiment [13], in experiment [16] and in experiment [17]. In experiment [6], the AC50 was 31.7 nM (active).

As for `CC(C)=CCC/C(C)=C/CO`, the outcome in experiment [1], in experiment [15], in [3], in experiment [4], in experiment [5] and in [6] was inactive. For the same compound, the compound was called inactive in experiment [7], in [8], in experiment [9], in experiment [10], in experiment [11] and in experiment [12]. Further, in experiment [13], the compound was classed as inactive.

Consider `O=C1CCC(N2C(=O)c3ccccc3C2=O)C(=O)N1` (centres undefined), for which the compound was classed as inactive in [1], in experiment [15], in experiment [2], in experiment [4], in [5] and in experiment [6]. Besides, the compound was classed as inactive in [7], in experiment [8], in [9], in [10], in experiment [11] and in experiment [13]. The result in experiment [17] was inactive.

In the case of `On1ccccc1=S`, the outcome in experiment [1], in experiment [2], in experiment [3], in experiment [4], in experiment [5] and in experiment [6] was inactive. Besides, the outcome in [7], in experiment [8], in [9], in experiment [10], in [11] and in [12] was inactive. Also, the call in [13] and in experiment [14] was inactive.

For `CCCC(=O)OCC`, the outcome in [1], in experiment [2], in experiment [3], in [4], in experiment [5] and in experiment [6] was inactive. Moreover, the compound was classed as inactive in [7], in [8], in experiment [9], in [10], in experiment [11] and in experiment [12]. In addition, the result in experiment [19], in experiment [13] and in [16] was inactive.

Consider `CCCCC(CC)COC(=O)CCCCCCCCC(=O)OCC(CC)CCCC` (centres undefined), for which the compound was called inactive in [1], in [15], in experiment [2], in experiment [3], in experiment [4] and in experiment [6]. For the same compound, the call in experiment [7], in experiment [8], in experiment [9], in experiment [10], in experiment [11] and in [12] was inactive. In addition, the compound was classed as inactive in experiment [13] and in experiment [16].
